Screening data deposited in PubChem by National Center for Advancing Translational Sciences (NCATS).
ELG1 DNA repair – inhibitors of ELG1-dependent DNA repair in HEK293T cells. hit rate 2.3% among 330,000. Potency, µM (doses to about 46.1 µM), inactives show at the highest dose activity change, negative = inhibition, actives largely listed as inhibitors. AID 504467. HEK293T ELG1-luciferase reporter, luminescence, 16 h; DNA damage induced by 5-fluorouridine; note: potency is the fitted concentration of half-maximal effect; nearly all actives have a fitted effect of over 55% in size
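DMSO vehicle served as the neutral condition. Each well held 2,000 cells given 5-fluorouridine plus compound; after 16 hr at 37 °C/5% CO2, ONE-Glo was added and luciferase measured 30 min later.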
TDP1 cell noCPT – qHTS for Inhibitors of human tyrosyl-DNA phosphodiesterase 1 (TDP1): qHTS in cells in absence of CPT | DT40 Tdp1-/- hTDP1 cells, no CPT, ATP luminescence, 48 h | Potency, µM (series often up to 46.2 µM), for the others: at the top dose activity change, negative = growth inhibition, most hits filed as inhibitors | hit rate 15% among 420,000 | AID 686978, 2013; note: potency is the fitted concentration of half-maximal effect; nearly all actives have a fitted effect of over 55% in size
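Luminescent ATP content (CellTiter-Glo) served as the growth readout. Knockout chicken DT40 cells expressing human TDP1 were exposed to compounds without camptothecin for a minimum 48 hr at 37 °C.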
DT40 TDP1 CPT – growth inhibition of DT40 Tdp1-/-;hTDP1 cells with camptothecin (screen for TDP1 inhibitors); chicken DT40 Tdp1-/-;hTDP1 cells + 20 nM CPT, ATP luminescence, 48 h; Potency, µM (titrated, usually from 46.2 µM), for the others: at the highest dose activity change, negative = growth inhibition, most hits filed as inhibitors; hit rate 12% among 420,000; AID 686979; note: potency is the fitted concentration of half-maximal effect; nearly all actives have a fitted effect of over 55% in size
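Cell growth measured by CellTiter-Glo luminescence after a minimum 48 h, 37 C compound exposure with 20 nM CPT in Tdp1-knockout DT40 cells stably expressing hTDP1, seeded 400/well; qHTS titration format.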
IL-1B inflam inh – inhibitors of inflammasome signaling (IL-1 beta secretion); THP-1 LPS/ATP IL-1B secretion, AlphaLISA, 16 h; stronger effect = lower value; activity change, % at 57.5 µM; hit rate 4.7% among 360,000; AID 743279; in the data active = activity change below about -50%; inconclusive = mostly about -30% to -49%
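THP-1 cells pretreated 1 hr with compounds (up to 57.5 uM final), then stimulated with LPS (250 ng/mL final) plus ATP (1.25 mM final); secreted IL-1B measured by AlphaLISA after 16 hr, decreased signal indicating inhibition.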
TDP1 block – inhibitors of human tyrosyl-DNA phosphodiesterase TDP1 | Q9NUW8 | recombinant TDP1, AlphaScreen DNA substrate cleavage | Potency, µM (top dose mostly 130 µM), inactives show at the top dose activity change, negative = inhibition, hits mostly inhibitors | hit rate 0.28% among 350,000 | AID 485290; note: potency is the fitted concentration of half-maximal effect; nearly all actives have a fitted effect of over 40% in size
Target sequence (Q9NUW8 whole entry, looked up): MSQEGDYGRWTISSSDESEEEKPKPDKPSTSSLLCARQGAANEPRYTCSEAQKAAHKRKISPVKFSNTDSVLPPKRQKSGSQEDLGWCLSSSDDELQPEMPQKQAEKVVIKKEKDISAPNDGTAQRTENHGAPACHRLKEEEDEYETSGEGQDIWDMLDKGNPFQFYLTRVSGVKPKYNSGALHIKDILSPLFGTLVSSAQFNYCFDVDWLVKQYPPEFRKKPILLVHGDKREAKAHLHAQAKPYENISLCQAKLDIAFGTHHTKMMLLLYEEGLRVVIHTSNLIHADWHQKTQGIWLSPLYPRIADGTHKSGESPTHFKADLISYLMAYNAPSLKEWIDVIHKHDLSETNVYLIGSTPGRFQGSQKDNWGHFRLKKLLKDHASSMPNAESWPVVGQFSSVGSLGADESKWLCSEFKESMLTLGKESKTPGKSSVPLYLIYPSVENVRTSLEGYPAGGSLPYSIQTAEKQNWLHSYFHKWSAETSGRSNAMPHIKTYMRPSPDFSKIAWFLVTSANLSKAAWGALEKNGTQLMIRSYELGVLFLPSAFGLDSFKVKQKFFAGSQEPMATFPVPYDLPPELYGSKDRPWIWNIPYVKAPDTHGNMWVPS
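Steps: enzyme plus compound, 15 min RT; add biotin/phosphotyrosine-FITC oligonucleotide (15 nM final), react 5 min; add donor/acceptor beads (10 ug/ml final), 10 min; read AlphaScreen. Tdp1 at 1 nM final.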
Giardia killer – kills Giardia lamblia; Giardia lamblia trophozoite viability; activity change, % at 7.66 µM, hits read low; hit rate 0.15% among 340,000; in the data active = activity change below about -80%; inconclusive = between about -30% and that limit;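 note: parasites exposed to compound for two days anaerobically before the ATP read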
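Compounds were tested on trophozoites seeded at 100 cells/well and held 48 hrs at 37 deg C anaerobically. An ATP-based luminescent kit measured the remaining live cells.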
Starred values were filed as active, the others as inactive; i = inactive; u = inconclusive; x = no result given; [ ] = dose if it differs, or a comment. In the library only some 19% were active in any assay of this set; here they are far more common. Unless noted, calls come from the whole dose curve; as a rule, active = well fitted curve in the direction sought with a large enough effect; inconclusive = small, poorly fitted or top-dose-only effect, or another doubt; inactive = no such curve, though single readings can be large; an effect the other way counts as inactive or inconclusive. % is set by controls: 0 for no effect and ±100 for the full control effect.

SMILES	ELG1 DNA repair	TDP1 cell noCPT	DT40 TDP1 CPT	IL-1B inflam inh	TDP1 block	Giardia killer
CC1CCc2[nH]c3ccc(C(=O)N(C)CC(=O)Nc4ccc(F)cc4)cc3c2C1 (stereo not given)	-4%	10µM*	u	i	9%	16
CCN(CC(=O)Nc1ccc(NC(C)=O)cc1)C(=O)CC1OC(=O)c2ccccc21 (stereo not given)	21%	2%	-1%	16	0%	-7
CCOc1cc(CNCCO)cc(Br)c1OCc1ccc(Cl)cc1Cl	u	15µM*	16µM*	-101*	6%	19
CC1=Nc2cc(C(=O)NCCCN3CCN(C)CC3)ccc2Sc2ccc(C)cc21	19%	18µM*	u	-2	3%	-25
CC(=O)N(Cc1ccc(F)cc1)C1=C(NCc2ccccc2)C(=O)c2ccccc2C1=O	21µM*	1.3µM*	1.6µM*	-93*	9%	34
Cc1ccc(N(C(=O)c2nsc(Cl)c2Cl)C(C(=O)NC2CCCC2)c2ccc(O)cc2)cc1C (stereo not given)	-14%	u	u	-65*	5%	-1
Cc1ccc(CCNC(=O)c2ccc3c(=O)n(-c4ccc(C)cc4)c(=O)[nH]c3c2)cc1	x	-13%	1%	x	-3%	x
O=C(CNC(=O)c1ccc([N+](=O)[O-])cc1)c1ccccc1	u	1%	1%	-17	1%	-7
CCOC(=O)C1CCCN(C(=O)c2ccc3c(c2)N(Cc2ccccc2F)C(=O)c2ccccc2S3=O)C1 (stereo not given)	x	16µM*	u	x	1%	x
Cc1cc(C)c(NC(=O)CSc2nc(COc3ccccc3)nc3ccccc23)c(C)c1	u	18µM*	23µM*	-64*	4%	-17
Brc1ccc(COc2ncnc3ccccc23)cc1	-11%	-17%	3%	-7	0%	-5
CC1COC(=C2C(=O)OCC2C)C1 (stereo not given)	x	4%	3%	20	x	x
Cc1ncc2c(c1CNC(=O)c1cncs1)CCN(C(=O)c1cccc(-c3cccc(F)c3)c1)C2	x	-19%	0%	x	x	x
O=C(NCc1n[nH]c(=S)n1-c1ccc(Cl)c(Cl)c1)c1ccc(S(=O)(=O)N2CCOCC2)cc1	8%	-6%	-8%	-5	5%	19
CCOC(=O)c1c(C)[nH]c(C(=O)C(C)OC(=O)c2cccc(OCc3c(C)noc3C)c2)c1C (stereo not given)	u	18µM*	21µM*	u	-1%	24
Cc1ccc(C)c(NC(=O)C2CCCN2C(=O)NC2CCCCC2)c1 (stereo not given)	0%	3%	9%	48	0%	-23
Cc1ccc(O)c(C(=O)CC(=O)c2ccccc2Cl)c1	2%	4.6µM*	2.3µM*	0	2%	-11
CC1CCCCC1NC(=O)c1cc(S(=O)(=O)N2CCCCC2)ccc1N1CCOCC1 (stereo not given)	3%	u	u	16	1%	-29
O=C(Nc1nccs1)c1ccc(Cl)c([N+](=O)[O-])c1	0%	3%	5%	-69*	8%	-7
COC(=O)c1c(N)n(-c2cc(Cl)cc(Cl)c2)c2nc3ccccc3nc12	x	9.2µM*	16µM*	x	x	x
Cc1ccc(NC(=O)c2cc(S(=O)(=O)NCCc3ccc(Cl)cc3)ccc2F)cc1	x	13µM*	u	x	8%	x
CC(Oc1ccccc1)C(=O)Nc1ccc(F)c(S(=O)(=O)N2CCOCC2)c1 (stereo not given)	4%	-26%	-30%	-10	11%	-9
CCN1CCN(S(=O)(=O)c2ccc(Cl)c(C(=O)NC3CCCCC3)c2)CC1	3%	-8%	u	4	4%	11
CNCC[C@@H](Oc1ccccc1C)c1ccccc1	x	24µM*	u	u	-4%[56.1 µM]	-16
CSc1cccc(NC(=O)CN(c2ccccc2)S(=O)(=O)N(C)C)c1	-1%	29µM*	26µM*	13	-8%	1
SMILES	ELG1 DNA repair	TDP1 cell noCPT	DT40 TDP1 CPT	IL-1B inflam inh	TDP1 block	Giardia killer
CC(C)c1ccc(O)c(NC(=S)NC(=O)CCc2ccccc2)c1	u	-12%	-26%	0	1%	8
O=S1(=O)CCOC[C@H](CC2CCCCC2)N1Cc1ccc(Cl)cc1	3%	3.5µM*	2.8µM*	11	x	6
CN(C)c1cccc(S(=O)(=O)N2CCCN(S(=O)(=O)c3ccc4c(c3)OCCO4)CC2)c1	x	x	x	x	3%	x
O=S(=O)(c1ccc2c(c1)OCCO2)N1CCN(S(=O)(=O)c2ccc3nc(Cl)c(Cl)nc3c2)CC1	x	x	x	x	-14%	x
CCOc1ccc2nc(Cl)c(C3CC(c4ccc(C)cc4)=NN3C(=O)CCC(=O)O)cc2c1 (stereo not given)	x	-17%	3%	x	-3%	x
COc1ccccc1C(=O)Nc1ccnn1C1CCN(C/C=C/c2ccccc2)CC1	-5%	u	23µM*	-19	3%	7
COc1ccc2c(c1OC)C(=O)N1C2SC(C)(C)[C@H]1C(=O)NC(C)C (stereo not given in full)	3%	8%	u	-11	x	5
O=C(Nc1ccccc1Oc1ccccc1)c1cc([N+](=O)[O-])ccc1Cl	u	u	16µM*	-4	3%	5
c1ccc(C(c2ccccc2)c2noc(CN3CCC(c4ccncc4)CC3)n2)cc1	-9%	u	21µM*	-17	0%	28
COc1ccc(NC(=O)CN(C)S(=O)(=O)c2ccc(Br)s2)cc1OC	-20%	-24%	u	37	1%	-6
COC1CCCN(C(=O)c2cccc(OC3CCN(S(=O)(=O)N(C)C)CC3)c2)C1 (stereo not given)	5%	5%	-8%	44	0%	-7
C[C@H]1CN=C(Nc2ccccc2)N1CCCC1CCCCC1	1%	u	u	u	x	11
CCCCN(C)c1nc(-c2ccco2)c2c(c1C#N)CC(C)(C)OC2	-20%	u	u	-67*	x	5
CC(C)n1cc(CN2CCC(n3nccc3NC(=O)C3CCCC3)CC2)cn1	4%	7%	8%	i	0%	-3
COc1ccc(-c2[nH]ncc2CN2CCC(N3CCSCC3)CC2)cc1F	12%	-13%	4%	-1	-3%	9
COc1ccc(C)c2sc(NNC(=O)COc3ccccc3)nc12	u	x	x	x	2%	x
Cc1cccc(OCC(=O)N(Cc2ccc(N(C)C)cc2)Cc2ccco2)c1C	x	7.3µM*	u	x	15%	x
